Screens: PubChem BioAssay, several laboratories
Most compounds without a hit are left out; they make up all but 1.3% or so of the library.
CCHF vOTU inh – CCHFV vOTU protease inhibition; hit rate 0.55% among 370,000; Pep-AMC fluorescence; inhibition, % at 11.5 µM; AID 651958; in the data active = inhibition above about 30%
SSB-PriA inh – K. pneumoniae PriA-SSBct interaction inhibition | inhibition, % at 33 µM | AlphaScreen SSBct-PriA binding, biotinylated peptide | hit rate 0.6% among 430,000; in the data active = inhibition mostly above about 37%, no sharp cut-off; inactive = mostly below about 20%
BH1578 lux ind – induces V. cholerae light production without autoinducers; V. cholerae BH1578 lux reporter, luminescence, 6 h; activation, % at 18.7 µM; hit rate 0.16% among 350,000; in the data active = activation mostly above about 9.7%, no sharp cut-off
VHR inh abs – blocks human VHR1 dual specificity phosphatase; recombinant VHR phosphatase, pNPP absorbance; inhibition, % at 13.3 µM; P51452; hit rate 0.52% among 290,000; in the data active = inhibition above about 50%
SARS 3CLpro inh – SARS-CoV 3CLpro protease inhibition | P0C6X7 | recombinant SARS-CoV 3CLpro, quenched FRET peptide cleavage | inhibition, % at 6 µM | hit rate 0.14% among 290,000 | AID 1706; in the data active = inhibition above about 12%
TcdB GH inh – blocks C. difficile toxin B glycohydrolase activity. TcdB glycohydrolase enzymatic assay, plate reader. inhibition, % at 9.99 µM. hit rate 0.24% among 350,000. AID 652162; in the data active = inhibition above about 10%
Target sequence (P18177 whole entry, looked up): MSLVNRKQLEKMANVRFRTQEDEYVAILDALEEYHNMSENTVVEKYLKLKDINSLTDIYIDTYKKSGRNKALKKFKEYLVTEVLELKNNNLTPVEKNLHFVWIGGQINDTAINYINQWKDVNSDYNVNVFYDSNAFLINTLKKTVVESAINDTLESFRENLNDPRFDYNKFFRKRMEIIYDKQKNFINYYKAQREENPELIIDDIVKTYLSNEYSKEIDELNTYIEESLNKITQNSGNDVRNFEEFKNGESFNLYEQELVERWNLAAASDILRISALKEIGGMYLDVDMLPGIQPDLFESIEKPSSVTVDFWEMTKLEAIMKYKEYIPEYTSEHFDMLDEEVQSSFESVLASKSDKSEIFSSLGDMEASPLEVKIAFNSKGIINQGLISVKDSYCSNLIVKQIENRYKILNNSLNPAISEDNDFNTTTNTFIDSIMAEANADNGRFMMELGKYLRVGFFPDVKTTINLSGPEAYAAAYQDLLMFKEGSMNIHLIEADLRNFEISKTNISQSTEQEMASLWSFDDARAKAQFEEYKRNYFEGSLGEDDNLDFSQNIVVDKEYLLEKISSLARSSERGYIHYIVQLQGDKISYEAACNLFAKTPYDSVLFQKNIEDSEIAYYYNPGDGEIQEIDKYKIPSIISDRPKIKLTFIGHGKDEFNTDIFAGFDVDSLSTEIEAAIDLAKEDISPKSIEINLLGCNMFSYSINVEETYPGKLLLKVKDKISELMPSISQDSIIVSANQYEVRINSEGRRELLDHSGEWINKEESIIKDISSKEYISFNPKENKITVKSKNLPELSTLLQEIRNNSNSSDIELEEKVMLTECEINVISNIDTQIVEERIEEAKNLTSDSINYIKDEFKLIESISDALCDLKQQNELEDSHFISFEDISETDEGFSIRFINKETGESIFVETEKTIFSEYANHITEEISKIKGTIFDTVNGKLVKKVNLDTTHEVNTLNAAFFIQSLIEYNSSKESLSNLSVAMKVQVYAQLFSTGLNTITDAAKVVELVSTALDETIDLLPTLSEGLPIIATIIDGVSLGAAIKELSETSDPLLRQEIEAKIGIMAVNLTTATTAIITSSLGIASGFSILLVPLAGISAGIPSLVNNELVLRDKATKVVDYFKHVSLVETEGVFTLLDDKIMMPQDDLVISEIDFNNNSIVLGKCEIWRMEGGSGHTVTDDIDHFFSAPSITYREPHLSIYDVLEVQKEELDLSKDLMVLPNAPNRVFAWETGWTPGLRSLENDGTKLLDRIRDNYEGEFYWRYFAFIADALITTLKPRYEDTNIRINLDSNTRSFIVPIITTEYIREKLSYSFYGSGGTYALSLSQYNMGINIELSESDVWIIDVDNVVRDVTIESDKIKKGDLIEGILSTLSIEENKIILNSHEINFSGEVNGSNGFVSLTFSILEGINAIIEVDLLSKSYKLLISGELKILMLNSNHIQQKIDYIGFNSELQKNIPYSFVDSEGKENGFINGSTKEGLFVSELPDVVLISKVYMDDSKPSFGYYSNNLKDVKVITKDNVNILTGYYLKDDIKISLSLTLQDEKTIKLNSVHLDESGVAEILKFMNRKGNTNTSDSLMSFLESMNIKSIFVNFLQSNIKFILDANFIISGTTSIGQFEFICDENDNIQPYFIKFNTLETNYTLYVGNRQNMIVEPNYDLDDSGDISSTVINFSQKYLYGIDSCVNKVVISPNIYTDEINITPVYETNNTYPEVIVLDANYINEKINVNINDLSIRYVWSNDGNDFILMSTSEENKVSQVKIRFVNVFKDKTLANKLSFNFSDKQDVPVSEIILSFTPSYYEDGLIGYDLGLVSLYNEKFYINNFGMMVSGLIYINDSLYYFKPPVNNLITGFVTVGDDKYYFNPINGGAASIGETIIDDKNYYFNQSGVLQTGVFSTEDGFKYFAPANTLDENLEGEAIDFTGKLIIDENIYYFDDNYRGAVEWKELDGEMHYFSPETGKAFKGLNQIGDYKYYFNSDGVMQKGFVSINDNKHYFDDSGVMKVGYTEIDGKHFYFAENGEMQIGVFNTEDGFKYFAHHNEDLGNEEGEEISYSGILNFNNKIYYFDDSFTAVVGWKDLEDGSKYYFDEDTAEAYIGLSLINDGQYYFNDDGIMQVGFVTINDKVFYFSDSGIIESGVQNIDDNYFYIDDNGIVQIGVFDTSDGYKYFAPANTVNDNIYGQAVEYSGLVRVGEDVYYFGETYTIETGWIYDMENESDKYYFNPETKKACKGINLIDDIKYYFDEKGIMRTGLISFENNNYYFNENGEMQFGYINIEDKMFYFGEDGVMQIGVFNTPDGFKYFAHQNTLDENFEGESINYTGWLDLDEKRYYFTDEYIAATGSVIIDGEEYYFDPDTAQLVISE
A number is an active result; - = inactive; . = not tested or not shown; ! = not active in a repeat.

SMILES | CCHF vOTU inh | SSB-PriA inh | BH1578 lux ind | VHR inh abs | SARS 3CLpro inh | TcdB GH inh
CCOc1ccc(NC(=O)CSc2ncc(-c3ccc(F)cc3)n2Cc2ccco2)cc1 | - | 43 | - | - | - | -
CCCCn1c(NS(=O)(=O)c2ccc(F)cc2)c(S(=O)(=O)c2ccc(C)cc2)c2nc3ccccc3nc21 | . | 56 | . | . | . | .
O=S(=O)(NCC1(O)CCOc2ccccc21)C1CC1 (stereo not drawn) | . | - | . | . | . | .
COCCCOc1cc(NCc2ccccc2)c2ncn(C(C)C)c2c1 | - | - | - | . | . | -
COC(=O)c1ccc(C2c3c(oc4ccc(F)cc4c3=O)C(=O)N2CCO)cc1 (stereo not drawn) | - | - | - | - | - | .
Cc1ccc(NC2CCCN(C(=O)CCn3nccc3C)C2)cc1C (stereo not drawn) | - | - | - | 54 | - | -
COc1cc(C(CC(=O)Nc2ncccc2C)N2Cc3ccccc3C2=O)cc(OC)c1OC (stereo not drawn) | - | - | - | 53 | - | -
COc1ccc(-c2csc(/C(C#N)=C3\C=CC=CN3C)n2)cc1 | . | 142 | . | . | . | .
CCCN1CCCc2cc(CCNS(=O)(=O)c3ccccc3F)ccc21 | . | 50 | . | . | . | .
O=C(Nc1nnc(S(=O)(=O)N2CCOCC2)s1)c1ccccc1 | - | - | - | - | - | -
Cc1ccc2c(c1)C(=O)C(=O)N2CC1COc2ccccc2O1 (stereo not drawn) | - | - | - | - | - | -
CC(C)N(CC#CCNC(=O)CSc1ccc(F)cc1)C(C)C | . | - | . | . | . | .
Cn1cccc1C(O)CCNC(=O)c1cc(-c2ccc(F)cc2)nn1C (stereo not drawn) | . | - | . | . | . | .
CCOC(=O)c1ccc[n+](CC(=O)c2ccc(NC(=O)c3ccccc3)cc2)c1 | - | - | - | - | - | 12
CCCCCCCCn1c(NS(=O)(=O)c2ccccc2)c(S(=O)(=O)c2ccccc2)c2nc3ccccc3nc21 | . | 60 | . | . | . | .
Cc1cccc(-n2ncc3c(N(C)Cc4ccccc4)ncnc32)c1 | - | 104 | - | - | . | -
COC(=O)c1ccccc1-c1ccc(/C=C(\C#N)c2nc3ccccc3c(=O)[nH]2)o1 | . | - | . | . | . | .
CC(C(=O)N/N=C/c1ccc(N(C)C)c(Br)c1)N(c1ccccc1)S(C)(=O)=O (stereo not drawn) | - | . | - | 50 | - | .
COc1ccc2c(COC(=O)CNC(=O)C34CC5CC(CC(C5)C3)C4)cc(=O)oc2c1 | - | - | - | 51 | - | -
Cc1ccc(-c2nc3ccc([N+](=O)[O-])cc3[nH]2)cc1 | - | - | - | - | - | 12
O=C(/C=C/c1cccs1)Nc1nc2c(cc3c4c(cccc42)CC3)s1 | . | - | . | . | . | .
Cc1noc(-c2ccc(NC(=O)Cn3c(=O)oc4ccccc43)cc2)n1 | . | - | . | . | . | .
CC(C)(C)C1=Nn2c(nnc2-c2ccccn2)SC1 | - | 90 | - | - | - | .
Cc1ccc(/C=N/n2c(C)cc(C)c(C#N)c2=O)cc1 | - | . | - | - | - | .
Nc1ccc(-c2csc(N)n2)cc1 | . | - | . | . | . | .
SMILES | CCHF vOTU inh | SSB-PriA inh | BH1578 lux ind | VHR inh abs | SARS 3CLpro inh | TcdB GH inh
CCn1ccc(C(=O)Nc2nnc(-c3ccno3)o2)n1 | . | 28 | . | . | . | .
O=C(CN1C(=O)NC2(CCCC2)C1=O)Nc1nc(-c2ccc(F)cc2)cs1 | - | - | - | - | - | .
CC(=O)c1cccc(S(=O)(=O)NCC2CCN(c3ccc(C)nn3)CC2)c1 | . | - | . | . | . | .
O=C(NC[C@H](O)c1cccc2ccccc12)C(=O)Nc1ccc2c(c1)OCO2 | . | - | . | . | . | .
CCN(CC)CCN(Cc1cc2cc3c(cc2[nH]c1=O)OCCO3)C(=S)NCCCN(C)C | - | - | - | - | - | -
C#CCSc1nnnn1-c1ccc(OCC)cc1 | - | - | 606.8 | - | - | -
C[n+]1cn(Cc2ccc(C#N)cc2)c2ccccc21 | - | - | - | 53 | - | -
NC(=S)n1[nH]c(-c2ccc([N+](=O)[O-])cc2)c(N=Nc2ccccc2[N+](=O)[O-])c1=O | - | - | - | - | - | -
CCc1nnc(SCC(=O)Nc2ccc(N3CCOCC3)cc2)o1 | - | - | - | - | - | .
COc1ccc(NC(=S)N=C(Nc2ccc(C)cc2)c2ccccc2)cc1 | . | 46 | . | . | . | .
CCOc1ccc(NC(=O)CC(NCc2ccccn2)C(=O)O)cc1 (stereo not drawn) | - | 96 | - | - | - | -
O=C(ONc1ccc(N=NC(=O)c2ccccc2O)cc1)c1ccccc1 | - | - | - | 52 | - | .
CCOc1ccc(NC(=O)c2csc3c2CCCC3)cc1 | - | 115 | - | - | - | -
O=S(=O)(c1ccc(Cl)c(C(F)(F)F)c1)N1CCCCC1 | . | - | . | . | . | .
CCN(CC)CCN(Cc1cc2cc3c(cc2[nH]c1=O)OCO3)C(=S)NCCCN(C)C | - | - | - | 52 | - | -
O=C(c1ccccc1F)N1CCN(c2ccc([N+](=O)[O-])c3ncccc23)CC1 | - | - | - | - | - | .
COc1ccc(CCNc2nc(C(F)(F)F)nc3c(C)cc(C)cc23)cc1OC | . | - | . | . | . | .
O=C(O)c1cccc(Cn2c(Cl)c(C=NNC(=O)c3ccccc3)sc2=O)c1 | . | - | . | . | . | .
CCOC(=O)c1c(NC(=O)CSc2nc3[nH]ncc3c(=O)n2-c2ccccc2)sc(C)c1C | . | - | . | . | . | .
Cc1ccc(C)c2c1cc(C)c1nnc(SCC(=O)N3CCCc4ccccc43)n12 | - | - | - | 59.9 | - | .
CCCN1CCCc2cc(CCNS(=O)(=O)c3ccc(C)cc3C)ccc21 | . | 41.0 | . | . | . | .
CC(=O)N(c1ccccc1C)C1CCCC1 | - | - | - | - | - | -
O=C(CSc1ncc(-c2ccccc2)n1-c1ccccc1)NCc1ccco1 | - | 52 | - | - | - | -
O=C(Cn1c(=O)[nH]c2ccccc2c1=O)N1CCN(Cc2ccc3c(c2)OCO3)CC1 | - | - | - | - | - | -
O=C(Nc1ccc(Cl)c(Cl)c1)N1CCCCCC1 | - | - | - | - | - | -
SMILES | CCHF vOTU inh | SSB-PriA inh | BH1578 lux ind | VHR inh abs | SARS 3CLpro inh | TcdB GH inh
CCN(CC)CCN(C(=O)c1ccc(C(=O)c2ccccc2)cc1)c1nc2c(OC)cccc2s1 | - | 37.0! | - | - | - | -
CC(C)c1ccc(NC2CCCN(C(=O)CCN3CCOCC3)C2)cc1 (stereo not drawn) | - | - | - | 51 | - | -
c1cnc2c(SCc3ccc(-c4nnco4)cc3)cccc2c1 | - | 74.2 | - | - | - | .
Cc1ccc(Cl)cc1OCC(=O)NCCOC(=O)Nc1sc(=S)n(C)c1C | - | - | - | 55 | - | .
CS(=O)(=O)c1cccc(C(=O)Nc2nnc(-c3ccno3)o2)c1 | . | - | . | . | . | .
O=C(Oc1ccc2ccccc2c1)C1CCC1 | - | - | - | 51 | - | -
CC(=O)N(C(C)=O)c1c(C#N)c(C)n(-c2ccccc2)c1C(=O)c1ccccc1 | - | 85.1 | - | - | - | .
O=C(O)CCNc1cc(N2CCN(C(=O)c3ccco3)CC2)c2noc3c2c1C(=O)c1ccccc1-3 | 54 | 54 | - | - | - | -
COc1cccc(-n2c(=S)[nH]c3c([nH]c4ccccc43)c2=O)c1 | . | - | . | . | . | .
CC(O)(CNC(=O)Cc1ccccc1Cl)c1ccc2c(c1)OCO2 (stereo not drawn) | . | - | . | . | . | .
CCOc1ccc(CC(=O)NCC(=O)Nc2nc3ccccc3[nH]2)cc1OCC | . | - | . | . | . | .
O=C(CSc1nc2ccccc2[nH]1)c1c[nH]c2ccccc12 | - | 65 | - | - | - | -
NC(=S)n1[nH]c(-c2ccc([N+](=O)[O-])cc2)c(N=Nc2cccc([N+](=O)[O-])c2)c1=O | - | - | - | 81.3 | - | -
